# Compound activity: PubChem BioAssay, SRMLSC
# Sampled rows, rich in hits. Any-hit rate of the full collection: about 6.3%.
# DPM-DC inhibit: S. pneumoniae DPM-DC inhibition; purified DPM-DC, PK/LDH coupled NADH fluorescence; 65,000 compounds, 0.49% hits; calls only at 10 µM; AID 556;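 active = the 320 compounds with the highest percent inhibition in the single-dose primary screen, excluding strongly autofluorescent ones, cut at about 32% in these data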;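 also: kinetic rate of NADH fluorescence loss reporting ADP formed by the decarboxylase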
# MK inhibit: inhibitors of Streptococcus pneumoniae mevalonate kinase. purified MK, PK/LDH-coupled NADH absorbance 340 nm. inhibition, % at 10 µM. AID 555. 65,000 compounds, 0.48% hits;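 active = ranked among the strongest by inhibition in the single 10 µM screen, a fixed top-ranked set picked for dose follow-up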
# NADH coupling: inhibitors of enzymes used to reach an NAD/NADH endpoint | coupled PK/LDH NADH assays, four targets | IC50, µM (top dose mostly 10 µM), for the others: at the highest dose inhibition | 65,000 compounds, 0.02% hits;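 active = single-dose screening hits from any of four coupled enzyme assays that gave an IC50 when retested across doses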;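 also: the DPM-DC format reads NADH fluorescence rather than 340 nm absorbance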
# PMK inhibit: blocks S. pneumoniae phosphomevalonate kinase; 65,000 compounds, 0.49% hits; purified PMK, PK/LDH-coupled NADH absorbance 340 nm; inhibition, % at 10 µM;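 active = top-ranked compounds by inhibition in the single 10 µM screen, taking a fixed number of the strongest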;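 also: 0% = full reaction with DMSO carrier and 100% = background rate without enzyme reaction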
# Autofluor 339: intrinsic fluorescence of library compounds, ex339/em460 – biochemical, MLSMR library, data from DPM-DC assay, artefact control, profiling panel; AID 709; 65,000 compounds, 5.5% hits; compound autofluorescence, ex339/em460 nm, NADH buffer; active compounds read high; 1 = no-compound wells, NADH background; fluorescence fold increase at 10 µM;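 active = at 10 µM, mean starting fluorescence two-fold or more over control wells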;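 also: signal is the first read of a kinetic run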
# A340 absorber: absorbance at 340 nm; AID 708; fold change at 10 µM; compound absorbance at 340 nm, fold over control; 65,000 tested, under 10 active;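 active = at 10 µM dose, initial 340 nm absorbance at least 2 fold that of control wells; inactive = change under 2 fold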;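 also: initial absorbance extrapolated from kinetic A340 decline of NADH oxidation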
# Active calls of the source: *; i = inactive; . = no result given; + = active, no number; [ ] = another dose, or the depositor's remark.
SMILES,DPM-DC inhibit,MK inhibit,NADH coupling,PMK inhibit,Autofluor 339,A340 absorber
CC(=O)COc1ccc2c3c(c(=O)oc2c1C)CCCCC3,.,7,5%,3,3.8*,1.2
Cc1nn(Cc2ccccc2)c2c1C(c1ccco1)C(C#N)=C(N)O2 (stereo not given),i,15,8%,9,1,1.1
COc1ccccc1-n1c(SC)nc(O)cc1=O,i,6,6%,9,1.1,1
O=C(Nc1ccc2c(c1)nc1n2CCSC1)c1ccco1,i,2,1%,0,1.2,1
Clc1cccc(-c2ccc(/C=N/n3cnnc3)o2)c1,+,7,3716µM*,0,1.2,1.3
CCN(CC)CCNC(=O)c1cc2c(-c3ccc(Cl)cc3)nn(C)c2s1,.,7,5%,2,2.1*,1.1
CCSc1nnc(NC(=O)Cc2ccc(OC)c(S(=O)(=O)N3CCOCC3)c2)s1,i,0,7%,20,1.1,1
COC(=O)c1[nH]c2ccc(C)cc2c1NC(=O)CN1CCc2cc(OC)c(OC)cc2C1,i,10,14%,15,2.2*,1
COC(=O)c1ccc(COc2ccc3c(C)c(C)c(=O)oc3c2)o1,.,6,7%,8,2.2*,1.1
CCCC(C(=O)NCC1CCCO1)N(Cc1ccco1)C(=O)CNS(=O)(=O)c1ccccc1 (stereo not given),i,0,9%,17,0.9,0.99
CCCn1c(SCc2cc(=O)oc3ccc4ccccc4c23)n[nH]c1=O,.,0,9%,17,2.1*,1.1
CCCn1nnc(NC(=O)c2ccco2)n1,i,9,9%,6,1.1,1.1
CCOC(=O)c1ccc(NCC(O)COc2ccccc2)cc1 (stereo not given),i,0,3%,9,1.1,1
CCCc1cc(C(=O)Nc2cc(OC)c(Cl)cc2OC)no1,i,4,2%,2,1.1,1
CCOC(=O)C1=C(C)Nc2ccccc2N=C1NC(=O)CCCN1C(=O)c2ccccc2C1=O,i,2,10%,27*,1.1,0.99
O=C(O)C1CSC2c3ccccc3C(=O)N12 (stereo not given),i,2,3%,10,1,1
Cc1nnc2sc(-c3ccc(NC(=O)c4cccnc4)cc3)nn12,i,18,10%,11,1.1,1.1
CCOC(=O)CCc1c(C)nc2cc(-c3ccccc3OC)[nH]n2c1=O,i,2,8%,4,1.5,1.1
CCN(CC)C(=O)CSc1nnc(-n2nc(C)cc2C)c2ccccc12,i,5,5%,10,1.1,0.99
Cn1c2ccccc2c2c(C(=O)NCc3ccco3)cn(C3CCCCC3)c(=O)c21,.,7,11%,15,2.1*,1.1
O=C(CSc1nnc(COc2ccccc2)n1-c1ccccc1)c1cccs1,i,12,12%,25*,1.1,1
CCc1cc2c(=O)c(-c3nc4ccccc4n3C)coc2c(CN2CCN(C)CC2)c1O,i,14,14%,6,2.6*,1.2
COc1cc(OC)c(-c2nn3c(-c4ccncc4)nnc3s2)cc1OC,i,2,3%,6,1.1,1.1
O=c1c2c(nc3c(-c4ccc(Cl)cc4)c[nH]n13)CCCC2,.,0,1%,1,4.1*,1
CCn1c(SCC(=O)Nc2ccccc2N2CCCCC2)nc2c1c(=O)n(C)c(=O)n2C,i,8,3%,13,1,0.98
SMILES,DPM-DC inhibit,MK inhibit,NADH coupling,PMK inhibit,Autofluor 339,A340 absorber
c1ccc(CC2CCN(c3nc4ccccc4n4nnnc34)CC2)cc1,i,0,3%,10,2.6*,1.1
COc1ccc(C(c2nnnn2CC2CCCO2)N2CCN(c3ccccc3)CC2)cc1 (stereo not given),+,66*,79%,77*,1.3,1.1
CCOc1ccc(CCNC(=O)Cc2nn[nH]n2)cc1OCC,i,0,3%,10,1.1,1
O=c1c(Cc2ccccc2O)c(O)nc2n1CCCS2,i,12,8%,11,1.1,1
Cc1cc(-c2ccc(F)cc2)nc2cc(C(N)=O)nn12,i,6,8%,4,2.1*,1
O=C(Nc1ccc2nn(-c3ccccc3)nc2c1)c1ccc2c(c1)OCCO2,.,9,5%,0,2.2*,1.1
Cc1ccc2c(c1)c1ncnc(N3CCC4(CC3)OCCO4)c1n2C,.,13,9%,4,3.7*,1.1
CCCCC(=O)Nc1ccc2oc(-c3ccncc3)nc2c1,.,7,4%,0,3.7*,1.1
COC(=O)c1nc(-c2ccc(C)cc2)oc1N(C)C,.,0,9%,17,5*,1.1
Cc1cc(C)c2c(n1)nn1c(C)c(CCC(=O)NCc3ccco3)c(C)nc21,.,9,10%,10,2.1*,1.1
CCOc1ccccc1NC(=O)Cn1cnc2c(cnn2-c2ccc(C)c(C)c2)c1=O,i,4,6%,13,1.6,0.96
COc1ccccc1-c1cc(C(F)(F)F)nc(N2CCCC2)n1,i,6,2%,0,1.4,1.1
c1csc(-c2nc3ccccc3[nH]2)c1,.,5,3%,0,3.6*,1.1
COc1ccccc1CNC(=O)COC(=O)c1ccc(S(=O)(=O)N2CCCC2)cc1,i,5,7%,16,1.1,1.1
CCc1cc2c(=O)c(-c3nc4ccccc4[nH]3)coc2c(CN2CCC(C)CC2)c1O,i,1,5%,6,1.2,1
CCOc1ccc(OCC)c(NC(=O)CN2CCN(C(=O)c3ccco3)CC2)c1,i,20,2%,0,1.1,0.99
N#Cc1cc2ccccc2nc1SCc1cccnc1,i,7,12%,29*,1.1,0.99
OCCN(Cc1ccccc1)Cc1ccccc1F,i,48*,19%,7,1.1,1.1
CCCCN(C(=O)NC(=O)C1=C(N2CCOCC2)/C(=C/c2ccccc2)CC1)S(C)(=O)=O,.,9,5%,0,2.1*,1.1
O=C(CN1CCc2ccccc2C1)N1CCN(S(=O)(=O)c2ccccc2)CC1,i,1,5%,15,1,1
Cc1nc2ncccn2c1-c1csc(NCc2ccco2)n1,i,0,0%,0,1.1,1.1
c1csc(-c2ccc3ccccc3n2)c1,i,7,13%,13,2.6*,1.1
c1ccc(-c2nc3nonc3nc2-c2ccccc2)cc1,i,6,5%,9,1.1,1.1
COc1ccc2[nH]c(=O)c(CN(C(=O)C3CCCO3)c3ccc(C)cc3)cc2c1 (stereo not given),i,11,17%,15,2.9*,1.1
